Records with an inconclusive call do not appear. A call without a number means that no potency is given here. Calls of active or inactive are those of the source. Calls follow the shape of the dose curve; as a rule, active = well fitted curve in the direction sought with a large enough effect; inconclusive = small, poorly fitted or top-dose-only effect, or another doubt; inactive = no such curve, though single readings can be large; an effect the other way counts as inactive or inconclusive.
How the values were obtained:
[1] = target: Aldehyde dehydrogenase, mitochondrial (Homo sapiens) (UniProt P05091); experiment: qHTS for Inhibitors of the Aldehyde Dehydrogenase Family (ALDH2) Primary screen (AID 2061308); also: nearly all actives have a fitted effect of over 55% in size
[2] = target: Retinaldehyde dehydrogenase 3 (Homo sapiens) (UniProt P47895); experiment: qHTS for Inhibitors of the Aldehyde Dehydrogenase Family (ALDH1A3) Primary screen (AID 2061315)

SMILES	Potency [1]	Potency [2]
O=C(N[C@H]1CCN(C(=O)c2cc(C(F)(F)F)cc(C(F)(F)F)c2)[C@H](Cc2ccc(Cl)cc2)C1)c1ccnc2ccccc12	inactive	inactive
Cc1cc2c(s1)c1cnn(Cc3cc(C(F)(F)F)cc(Cl)c3F)c(=O)c1n2C	inactive	inactive
O=C1CCCC2=C1C(c1ncccc1Br)N=C(Nc1nc3ccccc3o1)N2 (stereo not given)	inactive	inactive
CC1CCC(C(=O)Nc2ccc([S+](=O)([O-])Nc3nccs3)cc2)CC1 (stereo not given)	inactive	inactive
Cc1nc2cc(C(=O)NCc3ccccn3)nn2c(C)c1Cc1cccc(Cl)c1	inactive	inactive
O=C1CCCC2=C1C(c1[nH]ncc1Cl)NC(=NCc1ccco1)N2 (stereo not given)	inactive	inactive
Cn1c(NC2=NC3(CCCC3)C3=C(CCCC3=O)N2)nc2ccccc21	inactive	inactive
c1nc(NCc2ccc3c(c2)OCO3)c2cc(-c3ccc4c(c3)OCCO4)ccc2n1	inactive	inactive
CC(=O)Nc1sc2c(c1-c1nc3ccccc3s1)CCNC2	inactive	inactive
Cc1cccc(-n2cnc3cc(C(=O)N4CCC(N5CCOCC5)CC4)ccc32)c1	inactive	inactive
COc1ccc(C2c3c(ncn(CCc4ccccc4)c3=N)Oc3ccc4ccccc4c32)cc1OC (stereo not given)	inactive	inactive
Cc1ccc(S(=O)(=O)N(C)c2cccc3cccnc23)cc1	inactive	inactive
O=C(NCCc1nc2ccccc2n1CCOc1ccc(F)cc1)C1CCCCC1	inactive	inactive
Clc1ccccc1-c1ccc2ncnc(NCc3cccnc3)c2c1	inactive	inactive
COc1ccc(OC)c(-c2nnc3n2N=C(c2ccc(OC)c(OC)c2)CS3)c1	inactive	inactive
FC(F)(F)c1ccccc1-c1nc2c(c(NCc3ccc(-c4cccnc4)cc3)n1)CCC2	inactive	inactive
O=C1CCCC2CC(Nc3nc4ccccc4o3)CC(c3ccccc3)C12 (stereo not given)	inactive	inactive
C[C@@H]1CC[C@]2(C(=O)O)CC[C@]3(C)C(=CCC4[C@@]5(C)C[C@@H](O)[C@H](O)[C@@](C)(CO)C5CC[C@]43C)C2[C@H]1C (stereo not given in full)	inactive	inactive
CCCCc1nnc(-c2cnn(C)c2N)n1CCCn1ccnc1	inactive	inactive
CCC(=O)NC(C)c1cc(Cl)c2cccnc2c1O (stereo not given)	inactive	inactive

SMILES	Potency [1]	Potency [2]
CCN(CC)CCCn1c(-c2ccccc2)nc2c(NCCOC)nc(C)nc21	inactive	inactive
O=[S+]([O-])(Nc1ccccc1)c1ccc(NCc2ccc(Cl)cc2O)cc1	inactive	inactive
CC(C)(C)c1cc(O)c(CN)c(C(C)(C)C)c1	inactive	inactive
O=C(OCC#CCSc1nnc(-c2cccc3ccccc23)o1)c1ccc(F)cc1	inactive	inactive
O=C(CNC(=O)C1CCCC1)OC(C(=O)Nc1cc(C(F)(F)F)ccc1Cl)c1ccccc1 (stereo not given)	inactive	inactive
O=C1CCCC2=C1C(c1[nH]ncc1Cl)N=C(Nc1ccn[nH]1)N2 (stereo not given)	inactive	inactive
CC(=O)Nc1sc2c(c1-c1ccc3nonc3c1)CCNC2	inactive	inactive
COc1ccccc1C1N=C(Nc2nc3ccccc3o2)NC2=C1C(=O)CCC2 (stereo not given)	inactive	inactive
Cc1ccc(NS(=O)(=O)c2cc3c(cc2Cl)CCC(=O)N3)cc1C	inactive	inactive
Cc1cnc(-c2ccccc2C(C)C)nc1NCc1ccc(C(N)=O)cc1	inactive	inactive
O=S(=O)(Nc1nccs1)c1ccc(Nc2nc(-c3ccccc3)cs2)cc1	inactive	inactive
Cc1ccc(OCCn2c(CCNC(=O)c3ccc(C(F)(F)F)cc3)nc3ccccc32)cc1	inactive	inactive
COc1ccc(-c2ccc3ncnc(NCCc4cnc[nH]4)c3c2)cc1OC	inactive	inactive
CCC(OC(=O)c1ccc(S(C)(=O)=O)c([N+](=O)[O-])c1)C(=O)NC1C2CC3CC(C2)CC1C3 (stereo not given)	inactive	inactive
Cc1cnccc1-c1nc(Nc2ccc(F)c(F)c2)c2ccccc2n1	inactive	inactive
Cc1ccc(OCCn2c(CCNC(=O)Cc3ccccc3)nc3ccccc32)cc1	inactive	inactive
COc1cccc(NC(=S)N2CCN(c3ccc(Cl)cc3Cl)CC2)n1	inactive	inactive
COc1ccc(NS(=O)(=O)c2ccc3c(c2)CCC(=O)N3)cc1	inactive	inactive
COc1ccc(C2C3=C(N=CN(CCN4CCOCC4)C3N)Oc3ccccc32)cc1OC (stereo not given)	inactive	inactive
O=S(=O)(c1ccc2c(c1)OCCO2)C1CCC(O)CC1 (stereo not given)	inactive	inactive

Reference: PubChem BioAssay (NCATS)
